Rows were chosen to be rich in hits. Some 5.6% of all compounds tested hit in one or more screens of this group.
RORg inh: inhibitors of mouse ROR gamma transcriptional activity; AID 2551; Drosophila S2 Gal4-RORgamma UAS-luciferase reporter, 20 h; 310,000 tested, 5.4% active; Potency, µM (top dose mostly 53.6 µM), without a hit: top-dose activity change, negative = inhibition, usual class: inhibitors; further: potency means the concentration at half of the fitted maximal effect; nearly all actives have a fitted effect of over 60% in size
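Luciferase reporter read in Schneider cells carrying Gal4-RORγ (mouse) and UAS-Photinus luciferase; cells given compound 1 h before 700 uM copper sulfate induction, then incubated 20 h at ambient temperature.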
PKM2 activator: PKM2 (human) enzyme activation | P14618 | purified PKM2, Kinase-Glo ATP luminescence, activation; response scale: 0% is enzyme alone, no compound | Potency, µM (top dose mostly 57.5 µM), inactives show top-dose activation, hits mostly activators | 260,000 tested, 0.34% active; further: potency means the concentration at half of the fitted maximal effect; nearly all actives have a fitted effect of over 55% in size
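ATP formation by purified human PK-M2, quantified via coupled luciferase luminescence after 1 h at room temperature with 0.1 mM ADP and 0.5 mM PEP final.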
Six1-Eya2 blk: blocks human Six1 binding to Eya2. Q15475+O00167. AlphaScreen GST-Six1/His-Eya2 binding, biochemical; hits give low values. activity change, % (concentration not given with the values). 360,000 tested, 0.56% active. AID 651725; in the data active means activity change below about -65%; inconclusive means mostly about -30% to -63%
Target sequence (O00167 whole entry, looked up): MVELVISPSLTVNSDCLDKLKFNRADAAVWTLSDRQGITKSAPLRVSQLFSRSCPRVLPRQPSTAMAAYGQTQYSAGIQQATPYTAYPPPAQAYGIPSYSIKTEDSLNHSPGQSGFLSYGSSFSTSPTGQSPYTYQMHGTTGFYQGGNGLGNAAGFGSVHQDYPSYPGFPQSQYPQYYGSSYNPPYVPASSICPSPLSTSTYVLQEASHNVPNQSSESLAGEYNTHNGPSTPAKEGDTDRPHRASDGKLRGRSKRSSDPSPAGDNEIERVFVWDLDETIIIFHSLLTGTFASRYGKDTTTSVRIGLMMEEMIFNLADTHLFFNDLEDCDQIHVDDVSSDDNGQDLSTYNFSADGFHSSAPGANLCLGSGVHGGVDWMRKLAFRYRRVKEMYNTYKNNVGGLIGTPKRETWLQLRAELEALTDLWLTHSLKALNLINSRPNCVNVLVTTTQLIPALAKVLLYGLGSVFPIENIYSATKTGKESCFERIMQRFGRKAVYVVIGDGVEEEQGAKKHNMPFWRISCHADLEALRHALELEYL
Target sequence (Q15475 whole entry, looked up): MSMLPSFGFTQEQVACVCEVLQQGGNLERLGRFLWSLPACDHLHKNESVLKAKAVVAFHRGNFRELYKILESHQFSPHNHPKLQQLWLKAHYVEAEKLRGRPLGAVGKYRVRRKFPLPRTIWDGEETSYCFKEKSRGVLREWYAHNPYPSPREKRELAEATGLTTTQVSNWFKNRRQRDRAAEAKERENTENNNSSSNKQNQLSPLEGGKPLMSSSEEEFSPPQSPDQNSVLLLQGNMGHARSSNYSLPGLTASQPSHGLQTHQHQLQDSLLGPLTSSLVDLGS
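Homogeneous AlphaScreen proximity assay pairing GST-Six1 with His-tagged Eya2 (added as 5X mix: 250 nM and 500 nM) in 50 mM Tris pH 8.0, 300 mM NaCl, 1 mM TCEP. Glutathione donor and nickel acceptor beads; 1 h, 37 °C, dark.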
CtBP-E1A blk: blocks the CtBP interaction with E1A; AlphaScreen GST-E1A/His-CtBP binding, 1536-well; hits give low values; activity change, % (concentration not given with the values); 340,000 tested, 0.49% active; in the data active means activity change below about -65%; inconclusive means mostly about -30% to -63%
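GST-E1A and His-tagged CtBP (125 nM each as 5X stock) were preincubated with pin-transferred compound for 2 h at 37 °C in the dark, then glutathione donor and nickel acceptor beads were added for 1 h before AlphaScreen reading.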
VP16 counter: Gal4-VP16 reporter inhibition counter-screen; Drosophila S2 Gal4-VP16 UAS-luciferase, luminescence, 20 h; Potency, µM (doses to about 53.6 µM), for the others: at the highest dose activity, negative = inhibition, hits mostly inhibitors; AID 2546; 310,000 tested, 3.5% active;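 further: Gal4-VP16 expression switched on by copper sulfate through the metallothionein promoter; potency means the concentration at half of the fitted maximal effect; nearly all actives have a fitted effect of over 50% in size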
An asterisk follows results filed as active; ? = inconclusive; · = no result shown; [ ] = remark or other dose. Unless noted, the call rests on the fitted dose curve; in most records, active means well fitted curve in the direction sought with a large enough effect; inconclusive means small, poorly fitted or top-dose-only effect, or another doubt; inactive means no such curve, though single readings can be large; an effect the other way counts as inactive or inconclusive. On the % scale 0 is the no-effect control and ±100 the full control effect.

SMILES	RORg inh	PKM2 activator	Six1-Eya2 blk	CtBP-E1A blk	VP16 counter
Cc1cc(O)c(C(C)C)cc1NC(=O)Nc1ccc([N+](=O)[O-])cc1	·	·	4	-10	·
Cc1ccc2oc(=O)c3cnn(CC(=O)N(CCC(C)C)Cc4ccco4)c3c2c1	-22%	-6%	0	8	-1%
COc1ccc(NC(=O)N[C@H]2C=C[C@@H](CC(=O)NC3CCC3)O[C@@H]2CO)cc1	·	·	2	-6	·
COc1cccc(NC(=S)NCc2cccs2)c1	10µM*	-1%	24	1	?
Cc1onc(-c2ccccc2)c1C(=O)NNC(=S)NC(=O)c1ccc(Cl)cc1Cl	4.5µM*	0%	-2	-8	11µM*
CN1C(=O)C(Cc2cnc[nH]2)NC1=S (stereo not drawn)	-10%	·	-16	·	-2%
CC(/C=N/Nc1nc2ccccc2[nH]1)=C\c1ccccc1	6.3µM*	-3%	5	3	7.1µM*
COc1ccc(CCNC(=S)Nc2ccccc2C)cc1	5µM*	1%	-5	-6	20µM*
CC(NC(=O)C1CCCCC1)c1ccc2c(c1)OCCO2 (stereo not drawn)	11%	-5%	13	-2	0%
O=C1C[C@H](NC(=O)OCc2ccccc2)CO1	·	·	4	·	·
Cc1sc2nc(COC(=O)c3c(F)cccc3F)[nH]c(=O)c2c1C	13µM*	2%	19	-18	23%
CCCNC(=O)C1(S(=O)(=O)c2ccccc2)CC=CC1	19%	1%	4	5	12%
C=CCN(C(=O)CNS(=O)(=O)c1ccccc1)C(C(=O)NCCOC)c1cccnc1 (stereo not drawn)	-5%	0%	0	20	-1%
Cc1cccc(-n2c(O)c(/C=N/NC(=O)c3ccccc3Cl)c3ccccc3c2=O)n1	6.3µM*	-9%	-24	-22	4.5µM*
O=C(CSc1ccc(-c2ccccn2)nn1)N1CCCC1	41%	5%	-92*	5	-7%[10 µM]
COc1ccc(NC(=O)C2CCCN(S(=O)(=O)c3ccc(Cl)cc3)C2)cc1OC (stereo not drawn)	2%	·	-2	-3	8%
C/C(=N\Nc1ccccc1)c1cccc(N)c1	16%	0%	5	-24	?
Cc1nnc(Sc2cc(NCCO)c([N+](=O)[O-])c3nonc23)s1	3.2µM*	20%	?	-11	?
CCCCn1c(SCC(=O)NCc2ccco2)nc2ccc(N3CCOCC3)cc2c1=O	6.3µM*	7%	-7	-4	18µM*
COC(=O)C1=NN(C(=O)c2cccc(Br)c2)C(O)(c2ccc(Cl)cc2)C1 (stereo not drawn)	-29%	-10%	-10	·	-30%
O=C1C=C(Nc2ccccc2O)c2ccccc2C1=O	?	-6%	?	12	10µM*
CC1CCC2(C(=O)O)CCC3(C)C(=CCC4C3(C)CCC3[C@@]4(C)CC(O)C(O)[C@@]3(C)CO)C2C1C (stereo partly drawn)	-4%	·	·	·	1%
O=C(CCCN1C(=O)/C(=C/c2ccccc2Cl)SC1=S)Nc1ccccn1	1.8µM*	2%	-12	4	?
O=C(/C=C/c1ccccc1)Nc1cccc(C(=O)O)c1	4µM*	-11%	6	·	5.6µM*
Cc1cccc(NC(=O)C(=O)NNC(=O)c2ccc(C(C)(C)C)cc2)c1	?	·	0	-8	10µM*
SMILES	RORg inh	PKM2 activator	Six1-Eya2 blk	CtBP-E1A blk	VP16 counter
O=C(O)CCC(=O)c1ccc2c(c1)OCCO2	-11%	?	-1	1	-3%
O=C(NCCCO)C(=O)Nc1cc2c3c(c1)CCN3C(=O)CC2	-19%	-1%[0.46 µM]	2	·	-17%
O=C(Nc1nc(=O)c2ccccc2s1)c1ccc(Cl)cc1	3.2µM*	23%	2	-4	26%[0.365 µM]
O=C(CCc1ccccc1)N/N=C\c1cc2c(cc1Br)OCO2	?	2%	-7	0	?
Cc1cc(C)c(OCCCn2ccnc2)c(C)c1	13µM*	-1%	2	2	?
COc1ccc(OCCNC(=S)Nc2cccc3ccccc23)cc1	2.8µM*	6%	-24	-20	6.3µM*
COc1ccc(NC(=S)NNC(=O)COc2ccc(Cl)cc2Cl)cc1	?	-5%	-4	-5	-7%
O=S(=O)(Nc1cc2nc3ccccc3nc2n1Cc1ccccc1)c1ccc(Cl)cc1	?	10%	18	0	?
CS(=O)(=O)NCc1nnc(SCc2ccc(C(F)(F)F)cc2)o1	43%	-2%	-4	1	5%
O=C(N/N=C/c1ccc(Br)s1)c1ccco1	6.3µM*	-8%	14	1	10µM*
COCc1[nH]nc2c1C(c1ccccc1Cl)C(C#N)=C(N)O2 (stereo not drawn)	-22%	-12%	1	3	-17%
S=C(NCCc1ccccc1)NC1CC1	4.5µM*	2%	-13	5	?
Cc1cccc(NC(=S)NC2CC3CCCC(C2)N3Cc2cccs2)c1 (stereo not drawn)	5µM*	-2%	-18	8	?
Cc1cc(C(=O)NCCC2=CCCCC2)c(C)o1	10µM*	14%	0	-10	?
Cn1c(CSCc2ccc(Cl)c(Cl)c2)n[nH]c1=S	5.6µM*	-17%	0	-2	4µM*
CCCCOCCCNC(=O)N[C@H](C(=O)OC)C(C)CC (stereo partly drawn)	-1%	-1%	7	-14	0%
O=C(NC(=S)NCCc1ccccc1)c1cccc(Cl)c1	13µM*	3%	8	-12	18µM*
CSc1nnc2ccc(-c3cccs3)nn12	-11%	10%	-27	-18	20%
CC(C)(C)c1ccc(C(=O)c2c[nH]c(C(=O)NCCc3ccccn3)c2)cc1	-4%	-13%	-7	-14	-20%
OCC[C@@H]1C[C@H](O)[C@@H](O)[C@]2(OCCc3ccccc32)O1	7%	0%	-83*	10	5%
CC1=NN(c2ccc(C)cc2)C(=O)/C1=C\C=C\c1ccccc1	?	-9%	7	0	?
CCNC(=O)C1(C)CCCN(C(=O)/C=C/c2ccccc2)C1 (stereo not drawn)	·	·	1	3	·
COc1cccc(CN(C(=O)/C=C/c2ccc(Cl)cc2)C2CCS(=O)(=O)C2)c1 (stereo not drawn)	27%	-2%	-1	-8	-6%
O=C(NCc1ccccn1)C(=O)N/N=C/c1ccccc1O	?	-14%	-73*	?	-1%
COc1ccc(S(=O)(=O)N(C)C)cc1NC(=O)c1ccc(OCC2CCCO2)cc1 (stereo not drawn)	·	·	-8	-7	·
CCC(c1nc2ccccc2[nH]1)n1c(=O)c(-c2ccccc2)nc2ccccc21 (stereo not drawn)	·	·	-1	-2	·
COC(=O)C1(C(=O)OC)C[C@@H]2CON=C2[C@H]1c1ccccc1	-4%	·	·	·	2%
Cc1cc(C(=O)Nc2ccccn2)no1	7%[0.365 µM]	-2%	5	0	·

Source: PubChem BioAssay (National Center for Advancing Translational Sciences (NCATS))
